Laboratory results from publication PMC11062922 (Nature Chemical Biology, 2023).
Where two headings read alike, the source gives them in different places.

How the values were obtained:
STK3 = details: read-out: apparent Kd, n = 1
STK4 = details: read-out: apparent Kd, n = 1
[1] = compound concentrations:100 nM and 1000 nM (sheet 'Lestaurtinib' of Supplementary Table 1),run:Lestaurtinib_02367_R1,Plate:MR003
[2] = compound concentrations:100 nM and 1000 nM (sheet 'Lestaurtinib' of Supplementary Table 1),run:Lestaurtinib_02367_R2,Plate:MR003
[3] = compound concentrations:100 nM and 1000 nM (sheet 'Lestaurtinib' of Supplementary Table 1),run:Lestaurtinib_02367_R3,Plate:MR003
[4] = compound concentrations:100 nM and 1000 nM (sheet 'Lestaurtinib' of Supplementary Table 1),run:Lestaurtinib_02381_R1,Plate:MR004
[5] = compound concentrations:100 nM and 1000 nM (sheet 'Lestaurtinib' of Supplementary Table 1),run:Lestaurtinib_02381_R2,Plate:MR004
[6] = compound concentrations:100 nM and 1000 nM (sheet 'Lestaurtinib' of Supplementary Table 1),run:Lestaurtinib_02407_R3,Plate:MR005
[7] = compound concentrations:100 nM and 1000 nM (sheet 'Lestaurtinib' of Supplementary Table 1),run:Lestaurtinib_02422_R1,Plate:MR006
[8] = compound concentrations:100 nM and 1000 nM (sheet 'Lestaurtinib' of Supplementary Table 1),run:Lestaurtinib_02422_R2,Plate:MR006
[9] = compound concentrations:100 nM and 1000 nM (sheet 'Lestaurtinib' of Supplementary Table 1),run:Lestaurtinib_02437_R1,Plate:MR007
[10] = compound concentrations:100 nM and 1000 nM (sheet 'Lestaurtinib' of Supplementary Table 1),run:Lestaurtinib_02437_R2,Plate:MR007
[11] = compound concentrations:100 nM and 1000 nM (sheet 'Lestaurtinib' of Supplementary Table 1),run:Lestaurtinib_02438_R1,Plate:MR008
[12] = compound concentrations:100 nM and 1000 nM (sheet 'Lestaurtinib' of Supplementary Table 1),run:Lestaurtinib_02443_R1,Plate:MR009
[13] = compound concentrations:100 nM and 1000 nM (sheet 'Lestaurtinib' of Supplementary Table 1),run:Lestaurtinib_02473_R2,Plate:MR010

Lestaurtinib
potency estimated from few doses (STK3; [1]): 39.1 nM | potency estimated from few doses (STK3; [2]): 37.3 nM | potency estimated from few doses (STK3; [3]): 42.9 nM | potency estimated from few doses (STK3; [4]): 32.9 nM | potency estimated from few doses (STK3; [5]): 38.2 nM | potency estimated from few doses (STK3; compound concentrations:100 nM and 1000 nM (sheet 'Lestaurtinib' of Supplementary Table 1),run:Lestaurtinib_02407_R1,Plate:MR005): 40 nM | potency estimated from few doses (STK3; compound concentrations:100 nM and 1000 nM (sheet 'Lestaurtinib' of Supplementary Table 1),run:Lestaurtinib_02407_R2,Plate:MR005): 29.8 nM | potency estimated from few doses (STK3; [6]): 30.1 nM | potency estimated from few doses (STK3; [7]): 51.1 nM | potency estimated from few doses (STK3; [8]): 62.7 nM | potency estimated from few doses (STK3; [9]): 38.1 nM | potency estimated from few doses (STK3; [10]): 50.7 nM | potency estimated from few doses (STK3; [11]): 29.8 nM | potency estimated from few doses (STK3; [12]): 41.6 nM | potency estimated from few doses (STK3; compound concentrations:100 nM and 1000 nM (sheet 'Lestaurtinib' of Supplementary Table 1),run:Lestaurtinib_02443_R2,Plate:MR009): 39.1 nM | potency estimated from few doses (STK3; compound concentrations:100 nM and 1000 nM (sheet 'Lestaurtinib' of Supplementary Table 1),run:Lestaurtinib_02473_R1,Plate:MR010): 47.3 nM | potency estimated from few doses (STK3; [13]): 42.2 nM | potency estimated from few doses (STK3; compound concentrations:100 nM and 1000 nM (sheet 'Lestaurtinib' of Supplementary Table 1),run:Lestaurtinib_02482_R1,Plate:MR011): 27.1 nM | potency estimated from few doses (STK3; compound concentrations:100 nM and 1000 nM (sheet 'Lestaurtinib' of Supplementary Table 1),run:Lestaurtinib_02482_R2,Plate:MR011): 44.7 nM | potency estimated from few doses (STK3; compound concentrations:100 nM and 1000 nM (sheet 'Lestaurtinib' of Supplementary Table 1),run:Lestaurtinib_02482_R3,Plate:MR011): 40.8 nM | potency estimated from few doses (STK3; compound concentrations:100 nM and 1000 nM (sheet 'Lestaurtinib' of Supplementary Table 1),run:Lestaurtinib_02487_R1,Plate:MR012): 28.6 nM | potency estimated from few doses (STK3; compound concentrations:100 nM and 1000 nM (sheet 'Lestaurtinib' of Supplementary Table 1),run:Lestaurtinib_02487_R3,Plate:MR012): 38.9 nM | potency estimated from few doses (STK3; compound concentrations:100 nM and 1000 nM (sheet 'Lestaurtinib' of Supplementary Table 1),run:Lestaurtinib_02496_R1,Plate:MR013): 45 nM | potency estimated from few doses (STK3; compound concentrations:100 nM and 1000 nM (sheet 'Lestaurtinib' of Supplementary Table 1),run:Lestaurtinib_02496_R3,Plate:MR013): 48.7 nM | potency estimated from few doses (STK3; compound concentrations:100 nM and 1000 nM (sheet 'Lestaurtinib' of Supplementary Table 1),run:Lestaurtinib_02566_R2,Plate:MR014): 41 nM | potency estimated from few doses (STK3; compound concentrations:100 nM and 1000 nM (sheet 'Lestaurtinib' of Supplementary Table 1),run:Lestaurtinib_02566_R3,Plate:MR014): 24.5 nM | potency estimated from few doses (STK3; compound concentrations:100 nM and 1000 nM (sheet 'Lestaurtinib' of Supplementary Table 1),run:Lestaurtinib_02572_R2,Plate:MR015): 50.4 nM | potency estimated from few doses (STK3; compound concentrations:100 nM and 1000 nM (sheet 'Lestaurtinib' of Supplementary Table 1),run:Lestaurtinib_02572_R3,Plate:MR015): 58.4 nM | potency estimated from few doses (STK3; compound concentrations:100 nM and 1000 nM (sheet 'Lestaurtinib' of Supplementary Table 1),run:Lestaurtinib_02577_R1,Plate:MR016): 36 nM | potency estimated from few doses (STK3; compound concentrations:100 nM and 1000 nM (sheet 'Lestaurtinib' of Supplementary Table 1),run:Lestaurtinib_02577_R2,Plate:MR016): 45 nM | potency estimated from few doses (STK3; compound concentrations:100 nM and 1000 nM (sheet 'Lestaurtinib' of Supplementary Table 1),run:Lestaurtinib_02584_R1,Plate:MR017): 38.6 nM | potency estimated from few doses (STK3; compound concentrations:100 nM and 1000 nM (sheet 'Lestaurtinib' of Supplementary Table 1),run:Lestaurtinib_02584_R3,Plate:MR017): 47.5 nM | potency estimated from few doses (STK3; compound concentrations:100 nM and 1000 nM (sheet 'Lestaurtinib' of Supplementary Table 1),run:Lestaurtinib_02601_R1,Plate:MR018): 59.1 nM | potency estimated from few doses (STK3; compound concentrations:100 nM and 1000 nM (sheet 'Lestaurtinib' of Supplementary Table 1),run:Lestaurtinib_02601_R2,Plate:MR018): 39.6 nM | potency estimated from few doses (STK3; compound concentrations:100 nM and 1000 nM (sheet 'Lestaurtinib' of Supplementary Table 1),run:Lestaurtinib_02606_R2,Plate:MR019): 46.2 nM | potency estimated from few doses (STK3; compound concentrations:100 nM and 1000 nM (sheet 'Lestaurtinib' of Supplementary Table 1),run:Lestaurtinib_02606_R3,Plate:MR019): 47.4 nM | potency estimated from few doses (STK3; compound concentrations:100 nM and 1000 nM (sheet 'Lestaurtinib' of Supplementary Table 1),run:Lestaurtinib_02624_R1,Plate:MR020): 53.2 nM | potency estimated from few doses (STK3; compound concentrations:100 nM and 1000 nM (sheet 'Lestaurtinib' of Supplementary Table 1),run:Lestaurtinib_02624_R2,Plate:MR020): 42.5 nM | potency estimated from few doses (STK3; compound concentrations:100 nM and 1000 nM (sheet 'Lestaurtinib' of Supplementary Table 1),run:Lestaurtinib_02624_R3,Plate:MR020): 40.4 nM | potency estimated from few doses (STK3; compound concentrations:100 nM and 1000 nM (sheet 'Lestaurtinib' of Supplementary Table 1),run:Lestaurtinib_02724_R1,Plate:MR021): 44.8 nM | potency estimated from few doses (STK3; compound concentrations:100 nM and 1000 nM (sheet 'Lestaurtinib' of Supplementary Table 1),run:Lestaurtinib_02724_R2,Plate:MR021): 42.8 nM | potency estimated from few doses (STK3; compound concentrations:100 nM and 1000 nM (sheet 'Lestaurtinib' of Supplementary Table 1),run:Lestaurtinib_02724_R3,Plate:MR021): 38.4 nM | potency estimated from few doses (STK3; compound concentrations:100 nM and 1000 nM (sheet 'Lestaurtinib' of Supplementary Table 1),run:Lestaurtinib_02748_R1,Plate:MR024): 35.8 nM | potency estimated from few doses (STK3; compound concentrations:100 nM and 1000 nM (sheet 'Lestaurtinib' of Supplementary Table 1),run:Lestaurtinib_02748_R3,Plate:MR024): 40.1 nM | potency estimated from few doses (STK3; compound concentrations:100 nM and 1000 nM (sheet 'Lestaurtinib' of Supplementary Table 1),run:Lestaurtinib_02765_R1,Plate:MR026): 38.6 nM | potency estimated from few doses (STK3; compound concentrations:100 nM and 1000 nM (sheet 'Lestaurtinib' of Supplementary Table 1),run:Lestaurtinib_02765_R2,Plate:MR026): 37.7 nM | potency estimated from few doses (STK3; compound concentrations:100 nM and 1000 nM (sheet 'Lestaurtinib' of Supplementary Table 1),run:Lestaurtinib_02766_R3,Plate:MR027): 42.9 nM | potency estimated from few doses (STK3; compound concentrations:100 nM and 1000 nM (sheet 'Lestaurtinib' of Supplementary Table 1),run:Lestaurtinib_02768_R1,Plate:MR028): 31.9 nM | potency estimated from few doses (STK3; compound concentrations:100 nM and 1000 nM (sheet 'Lestaurtinib' of Supplementary Table 1),run:Lestaurtinib_02768_R3,Plate:MR028): 40.1 nM | potency estimated from few doses (STK3; compound concentrations:100 nM and 1000 nM (sheet 'Lestaurtinib' of Supplementary Table 1),run:Lestaurtinib_02795_R1,Plate:MR022): 43.4 nM | potency estimated from few doses (STK3; compound concentrations:100 nM and 1000 nM (sheet 'Lestaurtinib' of Supplementary Table 1),run:Lestaurtinib_02795_R2,Plate:MR022): 27.8 nM | potency estimated from few doses (STK3; compound concentrations:100 nM and 1000 nM (sheet 'Lestaurtinib' of Supplementary Table 1),run:Lestaurtinib_02795_R3,Plate:MR022): 141 nM | potency estimated from few doses (STK3; compound concentrations:100 nM and 1000 nM (sheet 'Lestaurtinib' of Supplementary Table 1),run:Lestaurtinib_02802_R1,Plate:MR029): 22.4 nM | potency estimated from few doses (STK3; compound concentrations:100 nM and 1000 nM (sheet 'Lestaurtinib' of Supplementary Table 1),run:Lestaurtinib_02802_R3,Plate:MR029): 47.8 nM | potency estimated from few doses (STK3; compound concentrations:100 nM and 1000 nM (sheet 'Lestaurtinib' of Supplementary Table 1),run:Lestaurtinib_02896_R1,Plate:MR030): 38.8 nM | potency estimated from few doses (STK3; compound concentrations:100 nM and 1000 nM (sheet 'Lestaurtinib' of Supplementary Table 1),run:Lestaurtinib_02896_R2,Plate:MR030): 37.2 nM | potency estimated from few doses (STK3; compound concentrations:100 nM and 1000 nM (sheet 'Lestaurtinib' of Supplementary Table 1),run:Lestaurtinib_02896_R3,Plate:MR030): 37.9 nM | potency estimated from few doses (STK3; compound concentrations:100 nM and 1000 nM (sheet 'Lestaurtinib' of Supplementary Table 1),run:Lestaurtinib_03172_R1,Plate:MR031): 35 nM | potency estimated from few doses (STK3; compound concentrations:100 nM and 1000 nM (sheet 'Lestaurtinib' of Supplementary Table 1),run:Lestaurtinib_03172_R3,Plate:MR031): 39.7 nM | potency estimated from few doses (STK3; compound concentrations:100 nM and 1000 nM (sheet 'Lestaurtinib' of Supplementary Table 1),run:Lestaurtinib_03252_R2,Plate:MR032): 48.1 nM | potency estimated from few doses (STK3; compound concentrations:100 nM and 1000 nM (sheet 'Lestaurtinib' of Supplementary Table 1),run:Lestaurtinib_03260_R3,Plate:MR033): 36.6 nM | potency estimated from few doses (STK4; compound concentrations:100 nM and 1000 nM (sheet 'Lestaurtinib' of Supplementary Table 1),run:Lestaurtinib_02339_R1,Plate:MR001): 42 nM | potency estimated from few doses (STK4; compound concentrations:100 nM and 1000 nM (sheet 'Lestaurtinib' of Supplementary Table 1),run:Lestaurtinib_02339_R2,Plate:MR001): 40.1 nM | potency estimated from few doses (STK4; compound concentrations:100 nM and 1000 nM (sheet 'Lestaurtinib' of Supplementary Table 1),run:Lestaurtinib_02339_R3,Plate:MR001): 27.7 nM | potency estimated from few doses (STK4; compound concentrations:100 nM and 1000 nM (sheet 'Lestaurtinib' of Supplementary Table 1),run:Lestaurtinib_02364_R1,Plate:MR002): 35.9 nM | potency estimated from few doses (STK4; compound concentrations:100 nM and 1000 nM (sheet 'Lestaurtinib' of Supplementary Table 1),run:Lestaurtinib_02364_R2,Plate:MR002): 43 nM | potency estimated from few doses (STK4; compound concentrations:100 nM and 1000 nM (sheet 'Lestaurtinib' of Supplementary Table 1),run:Lestaurtinib_02364_R3,Plate:MR002): 43.2 nM | potency estimated from few doses (STK4; [1]): 35.7 nM | potency estimated from few doses (STK4; [2]): 35 nM | potency estimated from few doses (STK4; [3]): 39.1 nM | potency estimated from few doses (STK4; [4]): 35.8 nM | potency estimated from few doses (STK4; [5]): 36.2 nM | potency estimated from few doses (STK4; [6]): 33 nM | potency estimated from few doses (STK4; [7]): 44.8 nM | potency estimated from few doses (STK4; [8]): 50.1 nM | potency estimated from few doses (STK4; compound concentrations:100 nM and 1000 nM (sheet 'Lestaurtinib' of Supplementary Table 1),run:Lestaurtinib_02422_R3,Plate:MR006): 45.3 nM | potency estimated from few doses (STK4; [9]): 42 nM | potency estimated from few doses (STK4; [10]): 41.6 nM | potency estimated from few doses (STK4; compound concentrations:100 nM and 1000 nM (sheet 'Lestaurtinib' of Supplementary Table 1),run:Lestaurtinib_02437_R3,Plate:MR007): 4.01 nM | potency estimated from few doses (STK4; [11]): 36.6 nM | potency estimated from few doses (STK4; compound concentrations:100 nM and 1000 nM (sheet 'Lestaurtinib' of Supplementary Table 1),run:Lestaurtinib_02438_R3,Plate:MR008): 38.2 nM | potency estimated from few doses (STK4; [12]): 38.6 nM | potency estimated from few doses (STK4; compound concentrations:100 nM and 1000 nM (sheet 'Lestaurtinib' of Supplementary Table 1),run:Lestaurtinib_02443_R3,Plate:MR009): 36.6 nM | potency estimated from few doses (STK4; [13]): 44.6 nM | potency estimated from few doses (STK4; compound concentrations:100 nM and 1000 nM (sheet 'Lestaurtinib' of Supplementary Table 1),run:Lestaurtinib_02473_R3,Plate:MR010): 37.7 nM
